Laboratory results as given in PubChem BioAssay AID1159580 (chemical genetic matrix, 2015).
“And” between values parts separate entries of the source, which are not always exact repeats. Equal entries are not always repeated. Screen size: about 5,500 compounds; about 2,000 (36%) were called active. Roughly 18% stayed inconclusive and do not appear here. No stated cut-off is given here; in the data, active means normalized growth mostly below about 0.91 (no sharp cut-off); inconclusive means no clear call, values can overlap the other calls; inactive means mostly above about 0.92. Some of the results follow.

Assay: chemical genetic growth profiling, strain panel (AID 1159580);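 further: tested at 20 µM; growth read once vehicle control cultures reached saturation at 30 °C; 1 = growth at the plate median or of vehicle wells; lower values mean less growth of the strain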
Details: S. cerevisiae deletion strains, growth OD

Measured: normalized growth

CC[N+](CC)(CC)CCOc1cccc(OCC[N+](CC)(CC)CC)c1OCC[N+](CC)(CC)CC
inactive: locus YAL013W, strain DEP1, hits give low values 1.01 | locus YAL021C, strain ccr4, hits give low values 1.02 | locus YAL026C, strain drs2, hits give low values 1.01 | locus YAL030W, strain snc1, hits give low values 1.02 | locus YAL040C, strain CLN3, hits give low values 1.01 | locus YBL061C, strain skt5, hits give low values 1.02 | locus YBR009C, strain hhf1, hits give low values 1 | locus YBR021W, strain FUR4, hits give low values 1.01 | locus YBR023C, strain chs3, hits give low values 1.02 | locus YBR171W, strain sec66, hits give low values 1.02 | locus YBR229C, strain ROT2, hits give low values 1.01 | locus YBR231C, strain swc5, hits give low values 0.958 | locus YBR279W, strain paf1, hits give low values 1.03 | locus YCL011C, strain gbp2, hits give low values 1.02 | locus YCL016C, strain dcc1, hits give low values 1.02 | locus YCL029C, strain bik1, hits give low values 1 | locus YCL061C, strain MRC1 (second series), hits give low values 0.999 | locus YCL061C, strain MRC1, hits give low values 1.01 | locus YCL069W, strain vba3, hits give low values 1.01 | locus YCR088W, strain abp1, hits give low values 1.02 | locus YDL005C, strain med2, hits give low values 1.03 | locus YDL035C, strain GPR1, hits give low values 1 | locus YDL040C, strain nat1, hits give low values 1.01 | locus YDL074C, strain BRE1, hits give low values 1.02 | locus YDL101C, strain DUN1, hits give low values 1.01 | locus YDL134C, strain PPH21, hits give low values 1 | locus YDL185W, strain tfp1, hits give low values 1.02 | locus YDL192W, strain arf1, hits give low values 1.01 | locus YDR001C, strain nth1, hits give low values 1.01 | locus YDR069C, strain doa4, hits give low values 0.999 | locus YDR101C, strain arx1, hits give low values 0.996 | locus YDR137W, strain rgp1, hits give low values 1.05 | locus YDR150W, strain NUM1, hits give low values 0.995 | locus YDR159W, strain sac3, hits give low values 0.965 | locus YDR162C, strain NBP2, hits give low values 1.01 | locus YDR195W, strain ref2 0.983 | locus YDR297W, strain sur2, hits give low values 1.01 | locus YDR318W, strain mcm21, hits give low values 1.01 | locus YDR334W, strain swr1, hits give low values 1.01 | locus YDR335W, strain msn5, hits give low values 1.01 | locus YDR363W, strain ESC2, hits give low values 1.02 | locus YDR388W, hits give low values 1.01 | locus YDR502C, strain sam2, hits give low values 1 | locus YEL003W, strain gim4, hits give low values 1.01 | locus YEL037C, strain rad23, hits give low values 1.01 | locus YEL061C, strain CIN8 (second series), hits give low values 1.01 | locus YEL061C, strain CIN8, hits give low values 1.01 | locus YER002W, strain NOP16, hits give low values 0.986 | locus YER015W, strain faa2, hits give low values 0.994 | locus YER016W, strain bim1, hits give low values 0.984 | locus YER110C, hits give low values 1.01 | locus YER111C, strain swi4, hits give low values 1.02 | locus YER155C, strain BEM2 (second series), hits give low values 0.914 | locus YER155C, strain BEM2, hits give low values 1.02 | locus YER167W, strain BCK2, hits give low values 1.01 | locus YFR010W, strain ubp6, hits give low values 1.01 | locus YGL078C, strain dbp3, hits give low values 1 | locus YGL086W, strain mad1, hits give low values 0.98 | locus YGL167C, strain pmr1, hits give low values 1.02 | locus YGL173C, strain kem1, hits give low values 1.01 | locus YGL227W, strain vid30, hits give low values 1.03 | locus YGL240W, strain doc1, hits give low values 0.994 | locus YGL248W, strain PDE1, hits give low values 1.01 | locus YGL253W, strain hxk2, hits give low values 1.01 | locus YGR135W, strain pre9, hits give low values 1.03 | locus YGR229C, strain SMI1, hits give low values 1.05 | locus YGR252W, strain gcn5, hits give low values 0.969 | locus YHR013C, strain ard1, hits give low values 1.02 | locus YHR027C, strain rpn1, hits give low values 1.01 | locus YHR030C, strain SLT2, hits give low values 1 and 1.01 | locus YHR079C, strain IRE1 (second series), hits give low values 1.02 | locus YHR079C, strain IRE1, hits give low values 1.03 | locus YHR094C, strain hxt1, hits give low values 1.01 | locus YHR129C, strain ARP1, hits give low values 1 | locus YHR142W, strain chs7, hits give low values 1.02 | locus YHR200W, strain rpn10, hits give low values 1.02 | locus YIL066C, strain RNR3, hits give low values 1.01 | locus YIL073C, strain SPO22, hits give low values 1.05 | locus YIL125W, strain kgd1, hits give low values 1.01 | locus YIR030C, strain dcg1, hits give low values 1.01 | locus YJL092W, strain hpr5, hits give low values 1.02 | locus YJL095W, strain BCK1 (second series), hits give low values 1.02 | locus YJL095W, strain BCK1, hits give low values 1.02 and 0.997 | locus YJL115W, strain asf1, hits give low values 1.02 | locus YJL129C, strain trk1, hits give low values 1.01 | locus YJL134W, strain LCB3, hits give low values 1.01 | locus YJL154C, strain vps35, hits give low values 1.01 | locus YJL164C, strain tpk1, hits give low values 1.03 | locus YJL166W, strain qcr8, hits give low values 1.03 | locus YJL168C, strain set2, hits give low values 1.01 | locus YJL187C, strain SWE1 (second series), hits give low values 1.01 | locus YJL187C, strain SWE1, hits give low values 1.02 | locus YJR043C, strain POL32, hits give low values 1.01
active: locus YDR392W, strain spt3, hits give low values 0.673
